In PubChem BioAssay AID1487 (National Center for Advancing Translational Sciences (NCATS), 2009):
About 25 (0.01%) of roughly 200,000 compounds were called active. About 23% were inconclusive and are not listed. Calls come from the whole dose curve; as a rule, active = well fitted inhibition curve with a large enough effect in the signal ratio, with a control signal flat (not every such curve was filed as active); inconclusive = small, poorly fitted or top-dose-only effect, or effect the other way, or a change in a side signal; inactive = flat fitted curve, though single readings scatter; the % refers to the signal ratio. The list comes from a sample in which actives are over-represented; it also holds similar structures and randomly drawn compounds.

Assay: qHTS Assay for Modulators of Lamin A Splicing
Settings: HeLa LMNA splicing GFP/RFP minigene ratio, 48 h; series mostly up to 46 µM
Excerpt: NCGC Assay Overview: Hutchinson-Gilford Progeria Syndrome (HGPS) is a pediatric premature aging disease caused by a spontaneous mutation in the lamin A/C (LMNA) gene. The mutation activates a cryptic splice site in the LMNA pre-mRNA which results in production of a pre-lamin A protein that cannot be processed properly. The mutant protein accumulates in the nucleus and negatively affects numerous cellular functions. Correction of the splicing defect in HGPS patient cells using a targeted oligonucleotide (exo11) leads to reversal of the cellular disease phenotypes. To identify small molecule modulators of aberrant LMNA splicing, a homogenous assay was constructed in HeLa cells that used a GFP containing minigene to report on correction of aberrant splicing in lamin A and a RFP (DsRed2) to report on cell viability, uniformity and nonspecific effects on the assay signal. This assay was adapted to laser-scanning microplate cytometry (Acumen, TTP Labtech) where miniaturization of the assay to a 1,536-well plate format was possible. References: Bowen, W. P.; Wylie, P. G. Application of Laser-Scanning Fluorescence Microplate Cytometry in High Content Screening. Assay Drug Dev Technol 2006;4:209-221. Scaffidi P, Misteli T. Reversal of the cellular phenotype in the premature aging disease Hutchinson-Gilford progeria syndrome. Nat.
NCGC Assay Protocol Summary: Reagents/Controls: Stable clones expressing DsRed2 and lamin A-EGFP were generated by Cell and Molecular Technologies in S3 HeLa cells. HeLa cells were prepared for the assay when they were 70-90% confluent. The cells were counted and resuspended in Opti-MEM I (no phenol red; Gibco), 2% FBS, 1% penicillin/ streptomycin (Gibco) at concentration of 120 cells/uL concentration. The suspension was passed through a Falcon basket filter with pore size 40um (Beckton Dickson). Control titrations: column […] 1536-well plate contained a sixteen point titration (1:2 dilutions) in duplicate of ancitabine (Sigma: A8598) beginning at 40 uM final concentration. Column 2 contained a sixteen point titration (1:2 dilutions) of cycloheximide beginning at 1.4 mM final concentration. Column 3 contained ancitabine at 40 uM and column 4 contained was the vehicle control (0.5% DMSO final concentration). Assay Steps: 5 uL of HeLa cells were plated in Aurora LoBase black clear bottom (cyclic-olefin polymer) 1536-well plates at a final density of 600 cells/well. Controls and library compounds were added with a 1536-well pin array using the Kalypsys pin-tool. The plates were then incubated for 48 hrs in a cell-culture incubator (37 °C; 5% CO2, 98% humidity). Following incubation the plates were read on the Acumen Explorer using the 488 nm laser. Data was collected on objects between 10 and 100 um in size. Cell objects were defined by a 15 um width x 10 um depth filter. The ratio of the total object intensity in PMT1 (500-530 nm emission; GFP) over PMT3 (575-640 nm emission; RFP) was calculated for analysis. Keywords: NIH Roadmap, MLSCN, MLI, MLSMR, qHTS, NCGC, lamin A, Progeria, RNA splicing.
% is set by controls: 0 for no effect and ±100 for the full control effect.

Ratio change, negative = inhibition, inactive:
Cc1c(Cl)cccc1NC(=S)N(Cc1ccccc1)Cc1cccnc1
Cc1nccn1CCCNC(=O)CC1C(=O)NCCN1Cc1ccc(Cl)c(F)c1 (stereo unspecified)
Cc1ccc(S(=O)(=O)NC(=O)N2CCCN(Cc3ccc(F)cc3)CC2)cc1
Cc1ccc(C)c(-n2ccnc2SCC(N)=O)c1
CC1CCN(C(=S)c2cccc([N+](=O)[O-])c2)CC1
CC(C)CCN(C(=O)Nc1ccc(Cl)c(Cl)c1)C(C)c1cccs1 (stereo unspecified)
Cc1nc(N2CCC(C)CC2)c2c(C)c(C(=O)Nc3cc(F)ccc3C)sc2n1 11.2% [at 9.22 µM]
COc1cc(NC(=O)c2cccnc2SC)cc(OC)c1
COc1ccc(NS(=O)(=O)c2ccc(O)c(C(=O)OCC(=O)NC3CCCCC3)c2)cc1
Cc1ccc(C)c(-n2nnnc2SCC(=O)c2c(N)n(C)c(=O)n(C)c2=O)c1 -17.5% [at 9.22 µM]
CC1CCCCN1CCCNC(=O)Cn1ncc2c([nH]c3ccccc32)c1=O (stereo unspecified)
CC(C(=O)N=Nc1c(O)n(C)c2ccc(Br)cc12)n1cnc2ccccc2c1=O (stereo unspecified)
Cc1nc(N2CCCCC2)sc1C=O
COc1cccc(N2CCN(C(=O)CCCCCn3c(=O)[nH]c4ccccc4c3=O)CC2)c1
CN(C(=O)CSc1nncc2ccccc12)C1CCCCC1
COc1cccc(C(O)Cc2nc3ccccc3n2C)c1OC (stereo unspecified)
COc1ccc(NC(=O)c2ccccc2CC[N+](=O)[O-])cc1
COc1ccc(C(=O)OCC(=O)NCC2CCCO2)cc1[N+](=O)[O-] (stereo unspecified)
CC1CCC(NS(=O)(=O)c2ccc3c(c2)n(C)c(=O)c(=O)n3C)CC1 (stereo unspecified) 6.05% [at 46.1 µM]
CC1(C)CC(=O)c2cnc3nc4ccccc4n3c2C1
C/C(CC(=O)Nc1ccc(C)cc1C)=N\NC(=O)C(C)C
COc1ccc(Br)cc1/C=N/Nc1ccc(Cl)c(C(=O)O)c1
Cc1ccccc1N1C(=O)C(Oc2ccc(Cl)cc2)C1CNCC1CCCO1 (stereo unspecified)
COc1ccc(CNC(=O)C2=Cc3cccc(OC)c3OC2)cc1OC
CCCN(CCC)CCCNC(=O)CNC(=O)c1nn(-c2ccc(OC)cc2)c(=O)c2ccccc12
N#Cc1c(NC(=O)C2CC(Cl)=CCC2C(=O)O)sc2c1CCCCC2 (stereo unspecified)
O=C(Nc1ccc2nc(SCCOc3ccccc3Cl)sc2c1)c1ccco1
COc1ccc(CCNC(=O)c2ccc(CSCc3ccc(C)cc3)o2)cc1OC
Cc1ccc(NC(=O)CNCc2ccccn2)cc1S(=O)(=O)N(C)C
O=Cc1ccc(Oc2cccc(C(F)(F)F)c2)nc1
CC(=O)NC(Cc1ccc(F)c(F)c1)C(=O)NC1CCN(c2nnnn2-c2ccccc2)CC1 (stereo unspecified)
COCC(C)NCc1cc(Br)ccc1OC (stereo unspecified)
CSc1ccc(/C=N\NC(=O)CC(=O)NC(C)C)cc1
O=C(NC(=S)Nc1cccc(-c2ccc(CO)o2)c1)c1cccs1
CCOC(=O)c1c(C)oc2nc(C)nc(N3CCN(c4ccc(OC)cc4)CC3)c12
Fc1ccccc1N=C1Nc2cccc3cccc1c23
